Source: PubChem BioAssay AID1159580 (chemical genetic matrix, 2015)
Out of some 5,500 compounds screened, about 2,000 (36%) were called active. Inconclusive results (about 18%) are left out. No stated cut-off is given here; in the data, active means normalized growth mostly below about 0.91 (no sharp cut-off); inconclusive means no clear call, values can overlap the other calls; inactive means mostly above about 0.92. The list shows a part of the results.

Assay: chemical genetic growth profiling, strain panel (AID 1159580);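 further: tested at 20 µM; growth read once vehicle control cultures reached saturation at 30 °C; 1 = growth at the plate median or of vehicle wells; lower values mean less growth of the strain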
Conditions: S. cerevisiae deletion strains, growth OD

Measured: normalized growth

Clc1ccc(CO/N=C(/Cn2ccnc2)c2ccc(Cl)cc2Cl)c(Cl)c1
active: locus YAL021C, strain ccr4, hits give low values 0.0719 | locus YAL026C, strain drs2, hits give low values 0.066 | locus YAL030W, strain snc1, hits give low values 0.062 | locus YBL061C, strain skt5, hits give low values 0.0675 | locus YBR009C, strain hhf1, hits give low values 0.0713 | locus YBR023C, strain chs3, hits give low values 0.0703 | locus YBR171W, strain sec66, hits give low values 0.084 | locus YBR231C, strain swc5, hits give low values 0.0712 | locus YBR279W, strain paf1, hits give low values 0.0663 | locus YCL011C, strain gbp2, hits give low values 0.0641 | locus YCL016C, strain dcc1, hits give low values 0.0718 | locus YCL069W, strain vba3, hits give low values 0.0674 | locus YCR088W, strain abp1, hits give low values 0.0653 | locus YDL005C, strain med2, hits give low values 0.0803 | locus YDL040C, strain nat1, hits give low values 0.0648 | locus YDR001C, strain nth1, hits give low values 0.0642 | locus YDR069C, strain doa4, hits give low values 0.07 | locus YDR137W, strain rgp1, hits give low values 0.106 | locus YDR159W, strain sac3, hits give low values 0.103 | locus YDR195W, strain ref2 0.146 | locus YDR297W, strain sur2, hits give low values 0.0626 | locus YDR334W, strain swr1, hits give low values 0.0671 | locus YDR335W, strain msn5, hits give low values 0.0633 | locus YDR392W, strain spt3, hits give low values 0.0807 | locus YEL003W, strain gim4, hits give low values 0.0579 | locus YEL037C, strain rad23, hits give low values 0.0606 | locus YEL061C, strain CIN8 (second series), hits give low values 0.0642 | locus YER015W, strain faa2, hits give low values 0.0705 | locus YER016W, strain bim1, hits give low values 0.0699 | locus YER111C, strain swi4, hits give low values 0.0753 | locus YER155C, strain BEM2 (second series), hits give low values 0.104 | locus YFR010W, strain ubp6, hits give low values 0.0725 | locus YGL167C, strain pmr1, hits give low values 0.0799 | locus YGL173C, strain kem1, hits give low values 0.0926 | locus YGL227W, strain vid30, hits give low values 0.067 | locus YGL240W, strain doc1, hits give low values 0.108 | locus YGL253W, strain hxk2, hits give low values 0.0581 | locus YHR013C, strain ard1, hits give low values 0.111 | locus YHR027C, strain rpn1, hits give low values 0.0678 | locus YHR030C, strain SLT2, hits give low values 0.11 | locus YHR079C, strain IRE1, hits give low values 0.138 | locus YHR142W, strain chs7, hits give low values 0.0783 | locus YJL092W, strain hpr5, hits give low values 0.0639 | locus YJL095W, strain BCK1 (second series), hits give low values 0.0624 | locus YJL095W, strain BCK1, hits give low values 0.119 | locus YJL115W, strain asf1, hits give low values 0.076 | locus YJL129C, strain trk1, hits give low values 0.0899 | locus YJL154C, strain vps35, hits give low values 0.0641 | locus YJL164C, strain tpk1, hits give low values 0.0663 | locus YJL166W, strain qcr8, hits give low values 0.0665 | locus YJL187C, strain SWE1, hits give low values 0.0662 | locus YJR066W, strain TOR1, hits give low values 0.016 | locus YKL160W, strain elf1, hits give low values 0.0739 | locus YKR026C, strain gcn3, hits give low values 0.0685 | locus YKR091W, strain srl3, hits give low values 0.0651 | locus YLL001W, strain dnm1, hits give low values 0.0676 | locus YLL026W, hits give low values 0.0627 | locus YLL041C, strain sdh2, hits give low values 0.0619 | locus YLR027C, strain aat2, hits give low values 0.0637 | locus YLR113W, strain HOG1, hits give low values 0.138 | locus YLR221C, strain rsa3, hits give low values 0.0614 | locus YLR258W, strain gsy2, hits give low values 0.0647 | locus YLR262C, strain YPT6 (second series), hits give low values 0.0952 | locus YLR320W, strain mms22, hits give low values 0.0852 | locus YLR342W, strain FKS1, hits give low values 0.0731 | locus YLR357W, strain rsc2, hits give low values 0.13 | locus YLR370C, strain arc18, hits give low values 0.0687 | locus YLR384C, strain iki3, hits give low values 0.0679 | locus YML120C, strain ndi1, hits give low values 0.0632 | locus YMR058W, strain fet3, hits give low values 0.0659 | locus YMR125W, strain sto1, hits give low values 0.0799 | locus YMR129W, hits give low values 0.0624 | locus YMR205C, strain PFK2, hits give low values 0.104 | locus YMR231W, strain pep5, hits give low values 0.205 | locus YNL071W, strain lat1, hits give low values 0.0653 | locus YNL183C, strain NPR1, hits give low values 0.0338 | locus YNL209W, strain ssb2, hits give low values 0.0716 | locus YNL248C, strain rpa49, hits give low values 0.0816 | locus YNL322C, strain KRE1 (second series), hits give low values 0.0683 | locus YNR049C, strain mso1, hits give low values 0.0594 | locus YOR001W, strain rrp6, hits give low values 0.0749 | locus YOR070C, strain gyp1, hits give low values 0.0664 | locus YOR080W, strain dia2, hits give low values 0.0735 | locus YOR083W, strain WHI5, hits give low values 0.0763 | locus YOR106W, strain vam3, hits give low values 0.0782 | locus YOR231W, strain MKK1, hits give low values 0.116 | locus YOR265W, strain rbl2, hits give low values 0.0668 | locus YOR270C, strain vph1, hits give low values 0.112 | locus YOR290C, strain snf2, hits give low values 0.0669 | locus YPL051W, strain arl3, hits give low values 0.0756 | locus YPL078C, strain atp4, hits give low values 0.08 | locus YPL106C, strain sse1, hits give low values 0.105 | locus YPL240C, strain hsp82, hits give low values 0.0633 | locus YPL256C, strain CLN2, hits give low values 0.139
